Results filed as inconclusive are left out. Where a call stands in place of a potency, no number is given. A number with no mark means an inactive call. The source made the active and inactive calls. Calls follow the shape of the full dose curve.
experiment: p53 small molecule agonists, cell-based qHTS assay with human liver microsomes (AID 1963577); details: HCT-116 p53RE-bla with human liver microsomes, ratio, 16 h; series mostly up to 66 µM;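 also: p53 response element beta-lactamase reporter cells with liver microsomes plus NADPH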
Source text: National Center for Advancing Translational Sciences [NCATS]
Division of Preclinical Innovation [DPI]
U.S. Environmental Protection Agency [EPA]
National Institutes of Environmental Health Sciences [NIEHS]
National Toxicology Program [NTP]
U.S. Food and Drug Administration [FDA]
p53, a tumor suppressor protein, is activated following cellular insult, including DNA damage and other cellular stresses. The activation of p53 regulates cell fate by inducing DNA repair, cell cycle arrest, apoptosis, or cellular senescence. The activation of p53, therefore, is a good indicator of DNA damage and other cellular stresses. […] The activation of the reporter gene under culture conditions can be detected by fluorescence intensity.
Tox21 Assay Protocol Summary:
The p53RE-bla cells were dispensed at 4,000cells/3ul/well in 1536-well black-clear bottom plates. After the assay plates were incubated at 37 C, 5% CO2 incubator for 5 hours, 23 nL of compounds dissolved in DMSO, positive controls or DMSO only was transferred to the assay plate. Following compound addition, 3 uL of human liver microsomes (XenoTech, Kansas City, KS) at final concentration of 0.5 mg/mL and 1uL of Beta-Nicotinamide adenine dinucleotide 2-phosphate (NADPH) at final concentration of 0.5 mg/mL were transferred to the assay plate. The plates were incubated at 37 C for 16 hours. 1 uL of LiveBLAzer detection mixture was added to each well and the plates were incubated at room temperature in the dark for 2 h.

**Q.** With `COc1cc(C)ccc1O` as the compound, how does the Potency read?
**A.** Its Potency is “inactive”.

**Q.** For `O=C1C(CCS(=O)c2ccccc2)C(=O)N(c2ccccc2)N1c1ccccc1` (stereo not given), which Potency is on record?
**A.** The Potency was “inactive”.

**Q.** Which Potency does the source give for `COC(=O)NN` here?
**A.** Its Potency is “inactive”.

**Q.** Which Potency does the source give for `O=C1c2ccccc2C(=O)C1(O)O` here?
**A.** The Potency was “inactive”.

**Q.** For `CO/N=C(\C(=O)N[C@@H]1C(=O)N2C(C(=O)O)=C(CSc3nc(=O)c(O)nn3C)CS[C@H]12)c1csc(N)n1`, which Potency is on record?
**A.** The Potency was “inactive”.

**Q.** Which Potency does the source give for `COc1ccc2c(c1)c(CC(=O)OCC(=O)O)c(C)n2C(=O)c1ccc(Cl)cc1` here?
**A.** Its Potency is “inactive”.

**Q.** With `N#Cc1cscn1` as the compound, how does the Potency read?
**A.** The Potency was “inactive”.

**Q.** Which Potency does the source give for `CN1CCN(N)CC1` here?
**A.** The Potency was “inactive”.

**Q.** With `O=C(O)c1cc(C(=O)O)c(C(=O)O)cc1C(=O)O` as the compound, how does the Potency read?
**A.** Its Potency is “inactive”.

**Q.** For `Nc1cccc2c(=O)[nH][nH]c(=O)c12`, which Potency is on record?
**A.** The Potency was “inactive”.

**Q.** With `CCC(C)(CCC(C)C)C(=O)[O][Sn]([CH3])([CH3])[O]C(=O)C(C)(CC)CCC(C)C` (stereo not given) as the compound, how does the Potency read?
**A.** The Potency was “inactive”.

**Q.** Which Potency does the source give for `CN1CCCC(n2nc(Cc3ccc(Cl)cc3)c3ccccc3c2=O)CC1` (stereo not given) here?
**A.** Its Potency is “inactive”.

**Q.** With `Nc1ccc(S(=O)(=O)Nc2ccccc2)cc1` as the compound, how does the Potency read?
**A.** Its Potency is “inactive”.

**Q.** With `C/C(=N/NC(=O)c1ccncc1)C(=O)O` as the compound, how does the Potency read?
**A.** The Potency was “inactive”.

**Q.** For `CCN(CC)CCNC(=O)COc1ccc(Cl)cc1`, which Potency is on record?
**A.** The Potency was “inactive”.

**Q.** Which Potency does the source give for `CCCCCCCC/C=C/C(=O)O` here?
**A.** The Potency was “inactive”.

**Q.** With `CCOC(=O)c1ccc(NC(=O)CN2CCCCC2)cc1` as the compound, how does the Potency read?
**A.** Its Potency is “inactive”.

**Q.** For `Oc1ccccc1Cc1ccccc1O`, which Potency is on record?
**A.** Its Potency is “inactive”.

**Q.** Which Potency does the source give for `CCN1CCC[C@H]1CNC(=O)c1cc(S(N)(=O)=O)ccc1OC` here?
**A.** The Potency was “inactive”.

**Q.** Which Potency does the source give for `C=CCON/C(CCC)=C1\C(=O)CC(C)(C)C(C(=O)OC)=C1O` here?
**A.** Its Potency is “inactive”.

**Q.** Which activation does the source give for `CC(C)Cn1cnc2c(N)nc3ccccc3c21` here?
**A.** Its activation is 13.5% [at 13.5 µM].

**Q.** Which Potency does the source give for `CCc1cccc(C)c1N(C(=O)C(=O)O)C(C)COC` (stereo not given) here?
**A.** Its Potency is “inactive”.

**Q.** Which Potency does the source give for `Nc1cc(C(=O)O)ccc1Cl` here?
**A.** Its Potency is “inactive”.

**Q.** Which Potency does the source give for `O=C(CCOCCOCCOCCOCCC(=O)Nc1c(I)cc(I)c(C(=O)O)c1I)Nc1c(I)cc(I)c(C(=O)O)c1I` here?
**A.** The Potency was “inactive”.

**Q.** Which Potency does the source give for `CC(C)OC(=O)C(C)N(C(=O)c1ccccc1)c1ccc(F)c(Cl)c1` (stereo not given) here?
**A.** The Potency was “inactive”.

**Q.** For `CCCCC(CC)C(=O)OC(C)C` (stereo not given), which Potency is on record?
**A.** The Potency was “inactive”.

**Q.** With `Brc1ccc(-c2ccccc2)cc1` as the compound, how does the Potency read?
**A.** The Potency was “inactive”.

**Q.** With `N=C1N=C(N)c2ccccc21` as the compound, how does the Potency read?
**A.** Its Potency is “inactive”.

**Q.** For `O=C(c1ccccc1)c1ccc(Cl)cc1`, which Potency is on record?
**A.** The Potency was “inactive”.

**Q.** Which Potency does the source give for `CCCCOCCOC(=O)CCCCCCCCC(=O)OCCOCCCC` here?
**A.** Its Potency is “inactive”.

**Q.** Which Potency does the source give for `CCCCOc1cc(C(=O)NCCN(CC)CC)c2ccccc2n1` here?
**A.** The Potency was “inactive”.

**Q.** Which Potency does the source give for `Cc1c(C)c2c(c(C)c1O)CC[C@@](C)(CCC[C@H](C)CCC[C@H](C)CCCC(C)C)O2` here?
**A.** Its Potency is “inactive”.

**Q.** With `CCC(C)(CCCC(C)C)OC(C)=O` (stereo not given) as the compound, how does the Potency read?
**A.** Its Potency is “inactive”.

**Q.** For `CCCCC(=O)OCC(=O)[C@H]1[C@H](C)C[C@H]2[C@@H]3C[C@H](F)C4=CC(=O)C=C[C@]4(C)[C@@]3(F)[C@@H](O)C[C@@]21C`, which Potency is on record?
**A.** The Potency was “inactive”.

**Q.** Which Potency does the source give for `CO[Si](OC)(OC)OC` here?
**A.** The Potency was “inactive”.

**Q.** For `C=CCSSCCC`, which Potency is on record?
**A.** The Potency was “inactive”.

**Q.** With `CCc1cc(Cl)c(OC)c(C(=O)NC[C@@H]2CCCN2CC)c1O` as the compound, how does the Potency read?
**A.** Its Potency is “inactive”.

**Q.** For `C=CC(=O)OCC(O)COc1ccccc1` (stereo not given), which Potency is on record?
**A.** Its Potency is “inactive”.

**Q.** With `CC(C)c1ccc2sc3ccccc3c(=O)c2c1` as the compound, how does the Potency read?
**A.** Its Potency is “inactive”.

**Q.** Which Potency does the source give for `CC(=O)c1ccc(Cl)c(Cl)c1Cl` here?
**A.** The Potency was “inactive”.

Reference: PubChem BioAssay (Tox21)
